m5-HT2A agonist: agonists of mouse serotonin 5-HT2A receptor (HTR2A); 0.66% of 360,000 active; P35363; activation, % at 7.6 µM; CHO-K1 mHTR2A beta-arrestin complementation, luminescence; percent of 30 µM serotonin response;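 active means activation above a run cutoff, the mean activation of all tested compounds plus 3 SD, cut at about 14% in these data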;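 further: 0% = plate median of compound wells and 100% = 30 µM serotonin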
TLR9-MyD88 inh: blocks human TLR9 binding to MyD88 | inhibition, % at 4.98 µM | CHO BLA complementation TLR9-MyD88, CCF4 FRET ratio | 0.21% of 340,000 active | Q9NR96+Q99836;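 active means inhibition above the mean over all tested compounds plus 3 SD, cut at about 21% in these data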;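 further: 0% = DMSO only wells and 100% = clavulanate BLA inhibitor control wells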
LANA-H2B inh: blocks KSHV LANA binding to histone H2A/H2B; cell-free LANA-H2A/H2B peptide, fluorescence polarization; inhibition, % (concentration not given with the values); 0.6% of 320,000 active; AID 2629; in the data active means inhibition mostly above about 10%, no sharp cut-off; inactive means mostly below about 6.7%
Target sequence (Q9QR71 whole entry, looked up): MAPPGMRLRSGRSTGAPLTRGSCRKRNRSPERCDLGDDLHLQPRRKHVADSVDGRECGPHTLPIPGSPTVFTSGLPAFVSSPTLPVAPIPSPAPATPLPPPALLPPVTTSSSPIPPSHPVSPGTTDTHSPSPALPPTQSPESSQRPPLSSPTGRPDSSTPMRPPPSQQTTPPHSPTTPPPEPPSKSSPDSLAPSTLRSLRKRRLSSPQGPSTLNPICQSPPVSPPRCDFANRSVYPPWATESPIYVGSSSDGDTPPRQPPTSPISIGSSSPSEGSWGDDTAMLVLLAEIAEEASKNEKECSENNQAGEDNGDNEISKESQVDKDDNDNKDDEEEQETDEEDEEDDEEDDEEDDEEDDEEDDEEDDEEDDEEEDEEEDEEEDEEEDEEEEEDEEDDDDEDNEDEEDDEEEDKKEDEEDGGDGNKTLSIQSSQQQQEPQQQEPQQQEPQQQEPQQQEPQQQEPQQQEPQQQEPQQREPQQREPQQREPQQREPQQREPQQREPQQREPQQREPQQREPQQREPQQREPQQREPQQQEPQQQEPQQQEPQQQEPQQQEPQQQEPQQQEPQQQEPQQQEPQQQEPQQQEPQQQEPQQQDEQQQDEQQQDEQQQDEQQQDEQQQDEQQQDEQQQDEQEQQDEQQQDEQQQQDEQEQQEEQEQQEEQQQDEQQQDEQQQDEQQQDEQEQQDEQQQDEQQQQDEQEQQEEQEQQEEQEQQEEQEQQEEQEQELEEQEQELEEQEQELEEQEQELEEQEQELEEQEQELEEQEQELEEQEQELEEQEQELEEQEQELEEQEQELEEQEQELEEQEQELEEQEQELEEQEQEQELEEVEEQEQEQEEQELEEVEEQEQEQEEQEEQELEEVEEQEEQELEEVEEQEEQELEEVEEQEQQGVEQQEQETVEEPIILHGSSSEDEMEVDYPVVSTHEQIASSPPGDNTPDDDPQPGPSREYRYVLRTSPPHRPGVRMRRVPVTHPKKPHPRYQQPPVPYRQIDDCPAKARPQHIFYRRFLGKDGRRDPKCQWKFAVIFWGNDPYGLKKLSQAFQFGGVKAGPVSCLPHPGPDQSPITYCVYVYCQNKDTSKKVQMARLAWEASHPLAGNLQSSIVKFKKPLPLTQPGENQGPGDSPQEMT
TLR4 MyD88 comp: blocks binding of human TLR4 to MyD88; AID 861; 0.18% of 200,000 active; HeLa CL3-4 TLR4/MyD88 BLA complementation, FRET ratio; inhibition, % at 8.4 µM; in the data active means inhibition above about 25%;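 further: 0% = vehicle and 100% = reference inhibitor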
Rtt109 Vps75: blocks Candida albicans Rtt109/Vps75 acetyltransferase activity | Q5AAJ8 | purified Rtt109/Vps75, ThioGlo CoA-SH fluorescence, 4 h | inhibition, % at 34.9 µM | 0.16% of 330,000 active;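 active means inhibition of at least 50% in every replicate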
NOD2 RIPK2 PPI: inhibitors of human NOD2-RIPK2 interaction. 0.38% of 360,000 active. CHO BLA complementation NOD2-RIPK2, CCF4 ratio. inhibition, % at 4.98 µM. AID 624267; in the data active means inhibition above about 21%;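 further: 0% = vehicle only and 100% = reference blocker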
NOD2 RIPK2 conf: confirmation of human NOD2-RIPK2 interaction inhibitors | shares compounds with NOD2 RIPK2 PPI | 70% of 1,200 active | AID 624370 | inhibition, % at 4.98 µM | CHO cells, NOD2-RIPK2 BLA complementation, CCF4 FRET;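 active means mean inhibition across replicates above a set limit taken from the earlier primary screen, cut at about 21% in these data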;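 further: 0% = DMSO-only wells and the high end = clavulanate BLA-blocked wells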
NOD2 BLA counter: counter-screen for NOD2-RIPK2 interaction inhibitors: BLA reporter | inhibition, % at 4.98 µM | shares compounds with NOD2 RIPK2 PPI | 57% of 1,200 active | CHO BLA reporter, CCF4 FRET ratio, counterscreen | AID 624371;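 active means mean inhibition above the low-control mean inhibition plus three low-control SD, cut at about 11% in these data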;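 further: 0% = DMSO only wells and 100% = clavulanate high control wells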
* hit, by the source's call; / = no result given. Most compounds without a hit are left out; they make up all but 1.8% or so of the library.

SMILES	m5-HT2A agonist	TLR9-MyD88 inh	LANA-H2B inh	TLR4 MyD88 comp	Rtt109 Vps75	NOD2 RIPK2 PPI	NOD2 RIPK2 conf	NOD2 BLA counter
Cc1sc2ccccc2[n+]1CC(=O)O	2	-8	-1	/	6	-5	/	/
O=C1N/C(=C/c2ccc(N3CCOCC3)o2)C(=O)N1c1ccccc1	5	9	6	2	4	40*	5	5
CC(C)(C)OC(=O)NCCCCCNC(=O)c1[nH]cnc1C(=O)N[C@@H](Cc1ccccc1)C(=O)OC(C)(C)C	5	7	-5	/	14	31*	16	-9
COc1ccc(CN2CCN(Cc3ccccc3F)CC2)c(OC)c1	-2	-2	0	/	-2	-6	/	/
CC1OC(OC2C(Oc3c(-c4ccc(O)cc4)oc4cc(O)cc(O)c4c3=O)OC(COC3O[C@@H](C)[C@H](O)[C@@H](O)C3O)C(O)C2O)C(O)C(O)C1O (stereo partly specified)	1	-8	-15	/	-1	-7	/	/
CC(C)C[C@H](NC(=O)N1CCn2c1nc1ccccc12)C(=O)NCCc1ccccc1	3	-22	7	/	33	11	/	/
CCc1cc(=O)oc2cc(C)cc(OC(C)C(=O)NCc3cccnc3)c12 (stereo unspecified)	-3	-4	5	/	3	3	/	/
CCOC(=O)CC1C(=O)NCCN1C(=S)Nc1ccccc1 (stereo unspecified)	9	5	5	8	0	-9	/	/
O=C(C(Br)=Cc1ccccc1)c1ccccc1	3	3	/	/	6	33*	65*	22*
COc1ccc(C(=O)COC(=O)c2cc(S(=O)(=O)N3CCCCC3)ccc2N2CCOCC2)c(OC)c1	0	-4	1	/	4	2	/	/
Nc1c(S(=O)(=O)c2ccccc2)csc1C(=O)O	8	-12	0	2	2	44*	-8	-4
COc1ccc(CCNC(=O)c2ccco2)cc1OC	3	-19	-2	-21	9	-4	/	/
C=CCNC1=C(Cl)C(=O)N(c2cccc(Cl)c2Cl)C1=O	-6	6	3	6	-2	22*	8	8
O=C(Nc1ccc2c(c1)OCCO2)C(c1ccncc1)n1c(=O)c(-c2cc3ccccc3[nH]2)nc2ccccc21 (stereo unspecified)	5	/	/	/	/	34*	37*	58*
CCCOc1ccc(NC(=O)C2CC(=O)N/C(=N/N=C(C)/C=C/c3ccc(N(C)C)cc3)S2)cc1 (stereo unspecified)	2	10	-3	13	4	22*	19	26*
O=C1Cc2ccccc2C(=O)N1Cc1cccc(Cl)c1	-3	7	7	/	1	-10	/	/
O=C(NC1CCCC1)C1c2ccccc2OCC(=O)N1C1CC1 (stereo unspecified)	-2	/	/	/	/	-8	/	/
Cc1cccc(C)c1NC(=O)C(c1ccc(-c2ccccc2)cc1)n1c(=O)c(-c2cc3ccccc3[nH]2)nc2ccccc21 (stereo unspecified)	-6	/	/	/	/	42*	39*	66*
CCOC(=O)/C=c1/s/c(=C/c2ccc3cc(OC)ccc3c2)c(=O)n1CC(=O)NCc1ccc2c(c1)OCO2	1	-4	/	/	1	25*	44*	53*
Cc1cc(C)c2sc(N(CCCN(C)C)C(=O)c3ccc(S(=O)(=O)N4CCc5ccccc5C4)cc3)nc2c1	0	14	-1	/	-2	24*	30*	17*
O=C(Nc1ccc(F)cc1)c1nn(-c2ccccc2)c(=O)cc1Cl	14	7	/	6	43	36*	40*	5
CCOc1ccc(C(=O)Nc2nnc(S(=O)(=O)Nc3ccccc3C)s2)cc1	-7	3	10	/	4	24*	0	-6
CC(O)(c1ccc(F)c(F)c1)c1nc(-c2ccoc2)cs1 (stereo unspecified)	0	/	/	/	/	-4	/	/
O=C(COC(=O)COc1ccc(Cl)cc1Br)NC1CCCCCC1	0	-4	-4	/	-5	-10	/	/
N#Cc1sc2nc(C3CC3)cc(-c3ccc(Cl)cc3)c2c1N	3	14	-1	13	7	28*	19	25*
SMILES	m5-HT2A agonist	TLR9-MyD88 inh	LANA-H2B inh	TLR4 MyD88 comp	Rtt109 Vps75	NOD2 RIPK2 PPI	NOD2 RIPK2 conf	NOD2 BLA counter
CN(C)CCC(=O)C(Cc1ccccc1)c1ccccc1 (stereo unspecified)	-7	3	5	/	/	35*	28*	2
OC(c1ccc(F)c(F)c1)c1nc(-c2ccc(Cl)cc2)cs1 (stereo unspecified)	-2	/	/	/	/	4	/	/
COc1ccccc1Nc1nc(N)nc(CSc2nccn2C)n1	0	-9	-7	-24	/	-14	/	/
O=C(NC(=S)NC1CC1)c1cccnc1	4	-15	11	0	4	-6	/	/
CC(C)NC(=O)c1sc2nc(-c3cccs3)cc(-c3cccs3)c2c1N	/	/	-4	5	/	/	/	/
Cc1cc(C)n2nc(SCC(=O)Nc3ccccc3)nc2n1	-6	6	0	-14	-10	-11	/	/
CC(OCC(O)CNCC1COc2ccccc2O1)c1ccc(Cl)cc1 (stereo unspecified)	-2	-7	2	7	4	1	/	/
O=C(NCCc1ccc(O)cc1)c1[nH]c(C(F)(F)F)nc1-c1ccccc1	9	/	/	/	/	3	/	/
O=c1[nH]c2cc3c(cc2cc1CN(CCCO)Cc1nnnn1Cc1ccc(F)cc1)OCO3	-8	8	-1	3	-13	26*	-3	2
O=[N+]([O-])c1ccc(-c2cnc(SC(c3ccccc3)c3ccccc3)[nH]2)cc1	-5	14	/	9	-3	44*	19	26*
Nc1ccc2cc3[nH]c4cc(N)ccc4c3nc2c1	-2	11	/	/	5	39*	73*	66*
CC[C@H](C)/C=C(C)/C=C/c1cc2c(cn1)C(=O)[C@@](C)(OC(C)=O)C(O)=C2Cl	1	/	/	/	/	-17	/	/
CN(CC(=O)Nc1ccc(F)cc1)C(=O)CN1C(=O)c2ccccc2C1=O	-6	5	-1	/	-2	0	/	/
Cc1ccc2oc(C(=O)N(C)CCC(O)c3ccccc3)c(C)c2c1 (stereo unspecified)	-6	-2	-3	/	12	4	/	/

Screening data as filed in PubChem.
